GAA850 FXN act: frataxin GAA850 promoter activation; HEK293 lucGAA850 FXN promoter luciferase reporter, 24 h; percent of 10 µM SAHA response; activation, % at 6 µM; 0.56% of 360,000 active; AID 540364;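 active = activation above the average of all compounds screened plus 3 SD, cutoff fixed separately per campaign, cut at about 7.5% in these data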
SMARCA2 act: activators of SMARCA2 function. MG213 cells, MMTV-luciferase reporter, dexamethasone, overnight. activation, % at 9.1 µM. 1% of 370,000 active. AID 652017; in the data active = activation above about 7.8%
FAS-TE inh: blocks the thioesterase domain of human fatty acid synthase. P49327. recombinant FAS-TE, OMFH fluorogenic substrate, fluorescence endpoint. inhibition, % at 15 µM. 0.67% of 360,000 active. AID 602261;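 active = compounds whose normalised, plate-corrected inhibition of enzyme fluorescence in the single-dose primary screen is 50% or more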
proKLK7 act: activators of human kallikrein-7 zymogen; purified proKLK7, EDANS-DABCYL substrate fluorescence; 100% is mature enzyme control, 0% vehicle; 0.9% of 370,000 active; P49862; AID 652039; activation, % at 7 µM;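 active = activation above the mean of all tested compounds plus 3 SD, computed per campaign excluding outliers beyond control limits, cut at about 13% in these data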
Target sequence (P49862 whole entry, looked up): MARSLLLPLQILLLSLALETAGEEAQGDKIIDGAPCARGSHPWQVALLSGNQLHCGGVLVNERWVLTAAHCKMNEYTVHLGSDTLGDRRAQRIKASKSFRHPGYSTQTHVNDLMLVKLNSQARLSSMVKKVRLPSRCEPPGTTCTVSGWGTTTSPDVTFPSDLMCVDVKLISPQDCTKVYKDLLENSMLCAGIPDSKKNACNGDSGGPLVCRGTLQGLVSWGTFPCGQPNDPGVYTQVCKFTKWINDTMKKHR
SMARCA2 act conf: SMARCA2 activation, confirmation screen; shares compounds with SMARCA2 act; 30% of 3,500 active; activation, % at 9.1 µM; MG213 cells, MMTV-luciferase with dexamethasone, luminescence, overnight; MG213 cells expressing E1A, Rb sequestered; DMSO wells 0%, reference activator 100%; AID 652260;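 active = activation above its plate's cutoff, the mean activation of tested wells plus 3 SD, cut at about 7.9% in these data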
VP16 Luc act: activates GAL4-VP16 luciferase, flagging SMARCA2 activator hits; shares compounds with SMARCA2 act; AID 686939; 41% of 3,500 active; activation, % at 9.1 µM; HEK293 GAL4-VP16 pG5luc reporter, luciferase luminescence; scaled: DMSO wells 0%, SAHA wells 100%;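 active = activation above the solvent-only control well mean plus 3 SD, averaged across control plates, cut at about 5.2% in these data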
Numbers stand for hits; . = inactive; / = no result given. Rows were chosen to be rich in hits. Some 2.9% of all compounds tested hit in one or more screens of this group.

SMILES	GAA850 FXN act	SMARCA2 act	FAS-TE inh	proKLK7 act	SMARCA2 act conf	VP16 Luc act
CCOC(=O)c1ccc(Nc2ncccc2[N+](=O)[O-])cc1	.	8.3	.	.	16	6.2
CC(C)CSC1=NSC2=NC(=O)/C(=C\c3cccs3)C(=N)N12	.	9.5	.	.	.	5.3
C=CCn1cc(/C=C2\SC(N3CCOCC3)=NC2=O)c2ccccc21	.	.	.	.	/	/
CCc1ccc(S(=O)(=O)Nc2ccc(-c3nc4cccnc4s3)cc2)s1	.	.	.	.	/	/
CC1(C)Cc2c(sc(NC(=O)c3ccc4ncsc4c3)c2C(N)=O)C(C)(C)N1	.	8.5	.	.	13	8.0
Fc1ccccc1CSc1ncn[nH]1	.	9.0	.	.	.	.
O=c1c2sc(-c3ccccc3)cc2nc2n1CCC2	.	9.9	.	.	.	.
O=c1ccc(Cc2ccc(Cl)cc2)n[nH]1	.	.	.	.	/	/
Cc1ccccc1N1CCN(C2CCCN(C(=O)c3cc[n+]([O-])cc3)C2)CC1 (centres undefined)	.	.	.	.	/	/
CCc1ccc2oc(C(=O)Nc3nonc3C)c(C)c2c1	.	.	.	.	/	/
CC(=O)c1c(C)[nH]c(C(=O)Nc2ccccc2N2CCOCC2)c1C	.	.	.	.	/	/
COc1cc2c(cc1OC)-c1nnnn1C(C)(C)C2	.	.	.	.	/	/
COc1cccc(C(=O)Nc2ccc(NC(=O)c3ccco3)nc2)c1	.	9.7	.	.	12	12
O=C(O)c1cc(N/N=C2/CC(c3ccccc3)Oc3ccccc32)ccc1Cl (centres undefined)	.	10.3	.	.	.	.
O=C(N/N=C/c1ccco1)Nc1ccccc1	.	10.5	.	.	.	14.1
COc1c(C)cccc1C(=O)Nc1ccc(N2CCOCC2)c(Cl)c1	.	8.5	.	.	.	14
O=C(NC(=S)Nc1ccccc1N1CCCC1)c1ccc(-c2cccc([N+](=O)[O-])c2)o1	.	.	.	.	/	/
CCCCOc1ccc(C(=O)NCC(=O)NCCOc2ccc(C)cc2)cc1	.	.	.	.	/	/
CC(C)C(=O)Nc1ccc(NC(=O)c2ccco2)cn1	.	8.1	.	.	.	.
O=C(NCCCc1ccccc1)c1ccc(Br)o1	.	9.7	.	.	.	.
COc1ccc2nc(NC(=O)Nc3ccccc3OC)sc2c1	.	12	.	.	.	10
CCCC(=O)Nc1ccc(NC(=O)c2ccco2)cn1	.	.	.	.	/	/
O=C(O)c1cccc(Oc2ccccc2[N+](=O)[O-])c1	.	12	.	.	.	.
O=C(O)CCS(=O)(=O)c1nc(-c2cccs2)cc(C(F)(F)F)n1	.	13	.	.	.	.
CCOC(=O)NC(=O)CSc1nc2ccc(OCC)cc2[nH]1	.	.	.	.	/	/
SMILES	GAA850 FXN act	SMARCA2 act	FAS-TE inh	proKLK7 act	SMARCA2 act conf	VP16 Luc act
COc1ccccc1Oc1ccccc1[N+](=O)[O-]	.	10.0	.	.	.	.
COc1ccc(C(=O)OCCN2CCN(C3CN(Cc4cn(Cc5ccccc5C(F)(F)F)nn4)S(=O)(=O)C3)CC2)cc1OC (centres undefined)	/	.	/	.	/	/
O=C1CSc2ccc(S(=O)(=O)N3CCN(c4ccccc4)CC3)cc2N1	.	.	.	.	/	/
COc1ccc2nc(C)cc(Nc3ccc(N4CCN(C)CC4)cc3)c2c1	.	74	.	.	133	.
Cc1scc(C(=O)N/N=C/c2ccsc2)c1C	.	.	.	.	/	/
COc1ccc(Br)cc1CN(C)CC(=O)Nc1c(Cl)ccc(C)c1Cl	.	8.1	.	.	.	.
CN1C(=S)SC2CS(=O)(=O)CC21C (centres undefined)	.	12	.	.	.	.
COC(=O)c1cccc(NC(=O)Cn2cnc3ccccc3c2=O)c1	.	13	.	.	.	.
O=C(NC(=S)Nc1cccc(O)c1)c1ccco1	.	9.1	.	.	.	7.6
COc1ccc(/C=C/C(=O)c2c(C)nc3ccccn23)cc1	.	9.7	.	.	.	10
O=C(NNC1=C(C(=O)C(F)(F)F)CCC1)c1cccc(Cl)c1	.	.	.	.	/	/
Cc1ccc(-c2ccc(=O)n(CCC(=O)N3CCN(Cc4ccccc4)CC3)n2)cc1	.	.	.	.	/	/
Nc1nccnc1C(=O)N/N=C/c1ccco1	.	9.6	.	.	.	.
CSc1ccc(/C=C/C(=O)OCC(=O)N2CCc3ccccc32)cc1	.	.	.	.	/	/
O=C1c2cccc(NCCNCCO)c2C(=O)c2cccc(NCCNCCO)c21	.	10	.	.	.	.
c1ccc(NC2=Nc3cccc4cccc2c34)cc1	.	.	.	.	/	/
O=C(NC(=S)Nc1ccc(Br)cn1)c1cccnc1	.	8.3	.	.	9.8	.
Cc1ccc(N(C(=O)c2csnn2)C(C(=O)NC(C)(C)C)c2ccncc2)cc1 (centres undefined)	.	.	.	.	/	/
COc1cccc(-c2noc(-c3cccs3)n2)c1	.	9.5	.	.	8.0	13
Cc1cc(C(=O)CSc2nnc(N)s2)c(C)n1Cc1ccco1	.	12	.	.	.	.
COC(=O)c1cc2ccsc2n1Cc1nc(-c2cccc(Cl)c2)oc1C	.	11.6	.	.	.	.
CCNc1nc2[nH]c(=O)c3c(c2s1)OC(N)=C(C#N)C3c1ccc(C)cc1 (centres undefined)	.	.	.	.	/	/
Cc1cccc(-c2noc(CCc3ccccc3)n2)c1	.	10.9	.	.	.	6.7
Cc1ccc(CN2CC(C(=O)Nc3cccc(S(=O)(=O)N4CCCCC4)c3)CC2=O)cc1 (centres undefined)	.	.	.	.	/	/
CCc1ccccc1NC(=O)C1CCC(=O)N(c2ccc(OC)cc2)C1c1ccc(OC)cc1 (centres undefined)	/	9.6	/	.	.	.
SMILES	GAA850 FXN act	SMARCA2 act	FAS-TE inh	proKLK7 act	SMARCA2 act conf	VP16 Luc act
O=c1c2ccccc2c(-c2ccccc2)nn1Cc1c(Cl)cccc1Cl	.	.	.	.	/	/
CCOC(=O)c1ccc(Oc2nc(NC(C)(C)C)nc(N(C)C)n2)cc1	.	.	.	.	/	/
CCOc1cccc(C(=O)Nc2ccc3[nH]ncc3c2)c1	.	.	.	.	/	/
Cc1ccccc1CCN(C(=O)Cn1nnc2ccccc21)C(C(=O)NC(C)(C)C)c1ccsc1 (centres undefined)	.	.	.	.	/	/
COc1ccc(NC(=O)c2cc([N+](=O)[O-])ccc2N2CCCCC2)cc1OC	.	.	.	.	/	/
O=C(NCCCO)/C(=C/c1ccc(-c2cccc([N+](=O)[O-])c2)o1)NC(=O)c1ccccc1	.	.	.	.	/	/
O=C(CCc1nc2ccccc2c(=O)[nH]1)NNC(=O)c1ccccc1Cl	.	.	.	.	/	/
Cc1ccccc1OCC(=O)N/N=C/c1cccn1C	.	.	.	.	/	/
COc1ccc2nc(N(CCN(C)C)C(=O)c3ccc(C(=O)c4ccccc4)cc3)sc2c1	.	.	.	.	/	/
Cc1cc(Cl)cc(C)c1OCC(=O)O	.	.	.	.	/	/
CC1CCc2nn(CC(=O)NCCCN3CCCC3=O)cc2C1 (centres undefined)	.	8.7	.	.	.	.
O=C(Cc1ccc(Cl)cc1)NN1C(=O)c2ccccc2C1=O	.	.	.	.	/	/

Screening data as filed in PubChem.
